Measured values reported in PubChem BioAssay AID1159580 (chemical genetic matrix, 2015).
Out of some 5,500 compounds screened, about 2,000 (36%) were called active. Not shown: some 18% with an inconclusive outcome. Cut-off read from the data, not from the text of the source: active = normalized growth mostly below about 0.91 (no sharp cut-off); inconclusive = no clear call, values can overlap the other calls; inactive = mostly above about 0.92. The list shows a part of the results.

Assay: chemical genetic growth profiling, strain panel (AID 1159580);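 note: tested at 20 µM; growth read once vehicle control cultures reached saturation at 30 °C; 1 = growth at the plate median or of vehicle wells; lower values mean less growth of the strain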
Conditions: S. cerevisiae deletion strains, growth OD

Measured: normalized growth

CCOC(=O)c1ccc2oc3ccc(O)cc3c(=O)c2c1
inactive: locus YAL013W, strain DEP1, stronger effect = lower value 0.948 | locus YBR229C, strain ROT2, stronger effect = lower value 0.982 | locus YDL101C, strain DUN1, stronger effect = lower value 0.982 | locus YDL134C, strain PPH21, stronger effect = lower value 1 | locus YDR150W, strain NUM1, stronger effect = lower value 0.973 | locus YEL061C, strain CIN8, stronger effect = lower value 0.97 | locus YGR078C, strain PAC10, stronger effect = lower value 1 | locus YHR030C, strain SLT2, stronger effect = lower value 0.826 | locus YHR087W, strain rtc3, stronger effect = lower value 0.937 | locus YJL187C, strain SWE1, stronger effect = lower value 0.956 | locus YJR043C, strain POL32, stronger effect = lower value 0.977 | locus YJR075W, strain HOC1, stronger effect = lower value 1.01 | locus YKL190W, strain CNB1, stronger effect = lower value 0.979 | locus YLR039C, strain RIC1, stronger effect = lower value 1 | locus YLR058C, strain SHM2 (second series), stronger effect = lower value 0.988 | locus YLR085C, strain ARP6, stronger effect = lower value 0.864 | locus YLR262C, strain YPT6, stronger effect = lower value 0.99 | locus YML094W, strain GIM5, stronger effect = lower value 0.913 | locus YMR219W, strain ESC1, stronger effect = lower value 1 | locus YMR263W, strain SAP30, stronger effect = lower value 0.949 | locus YMR307W, strain GAS1, stronger effect = lower value 0.814 | locus YNL153C, strain GIM3, stronger effect = lower value 0.973 | locus YNL298W, strain CLA4 (second series), stronger effect = lower value 0.956 | locus YNL322C, strain KRE1, stronger effect = lower value 1.01 | locus YNR030W, strain Alg12, stronger effect = lower value 0.939 | locus YOL006C, strain TOP1, stronger effect = lower value 0.945 | locus YPL055C, strain LGE1, stronger effect = lower value 0.88 | locus YPL241C, strain CIN2, stronger effect = lower value 0.908 | locus YPR135W, strain CTF4, stronger effect = lower value 0.872
